These results are taken from PubChem BioAssay (NCI).

The panel holds about 83,000 compounds, 20% with a hit somewhere; the sample as a whole holds those more often.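 Activity criterion: percent growth below 10, measured after cells in 96-well plates were exposed to a single compound concentration for 48 hours.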 Values without a mark were called inactive. The source made the active and inactive calls.

This assay deals with HL-60(TB) leukemia. Description: NCI-60 one-dose screen, 48 h (100 = growth as untreated, 0 = no growth, -100 = all killed). The following applies: 10 µM unless noted.
With `COc1cc(/C=C/c2cc(/C=C/c3ccc(O)c(OC)c3)n(C(=O)Cc3ccccc3)n2)ccc1O`, the growth was -9.93% (active).
For `N=c1nc(N2CCCCC2)cc(N)n1O`, the growth is 92.4%.
Consider `C=C(C)[C@@H]1CCC[C@]2(C(=O)N3CCN(C)CC3)CC[C@]3(C)[C@@H](CC[C@@H]4[C@@]5(C)CC/C(=N\NC(=O)c6ccncc6)C(C)(C)[C@@H]5CC[C@]43C)[C@@H]12`, for which the growth was 82.8%.
Under `O=C(Nc1ncc(Cc2ccccc2)s1)c1sc2ccccc2c1Cl` stands -9.41% (active); under `COc1cc(C2=NN(C(C)=O)C(c3cccc(Nc4ccnc5cc(C(F)(F)F)ccc45)c3)C2)cc(OC)c1OC` (centres undefined), 10.6%; under `Cc1ccc(N)cc1CN1C(=O)c2ccccc2C1=O`, 107%.
Regarding `CC/C(=C(\c1ccc(Cl)cc1)c1ccc(OCCN2CCCCC2)cc1)c1ccc(O)cc1`, the growth was -40.4% (active).
With `CN1c2ccccc2[C@]2(Cc3ccccc3)Cc3ccccc3N[C@H]12` the figure was 94.7%; with `Cc1ccc2nc(-c3ccc(N=Cc4ccccc4O)cc3)sc2c1`, 77.7%; with `O=S(=O)(Nc1ccc(Br)cc1)c1ccc(-c2cnc(C3CC3)o2)cc1`, -36% (active).
Under `CCCNNC(=O)/C=C/c1ccc(CNCCc2c(C)[nH]c3ccccc23)cc1` stands 33.3% [2.5 µM].
As to `CC(=O)Nc1nccs1`, the growth was 103%.
Under `CCOC(=O)c1ccc2nc(-c3c(C)nn(-c4ccccc4)c3N3CCOCC3)[nH]c2c1` stands 95.4%; under `CSc1nc(-c2cccc(NC(=O)CCl)c2)c(C#N)c(=O)n1C`, -22.1% (active).
